An excerpt weighted towards active compounds, which were near 12% of everything screened.
JMJD2A Tudor – qHTS Assay for Inhibitors of JMJD2A-Tudor Domain | Lysine-specific demethylase 4A (Homo sapiens), O75164 | AlphaScreen JMJD2A-Tudor / H3K4me3 peptide binding | Potency, µM (series often up to 114 µM), hits mostly inhibitors | 390,000 compounds, 4.4% hits; further: nearly all actives have a fitted effect of over 50% in size
L3MBTL1 block – qHTS Assay for the Inhibitors of L3MBTL1; Potency, µM (highest dose often 57.1 µM), usual class: inhibitors; Lethal(3)malignant brain tumor-like protein 1 (Homo sapiens), Q9Y468; 230,000 compounds, 0.66% hits; AlphaScreen L3MBTL1–H3K9me1 peptide binding; further: nearly all actives have a fitted effect of over 60% in size
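AlphaScreen assay: L3MBTL1 (50 nM final) was preincubated 30 min at room temperature with biotinylated H3(1-15)K9me1 peptide (75 nM final), then 30 min with library compounds; streptavidin donor and nickel chelate acceptor beads (10 ug/mL final) added, 30 min dark.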
G9a block – qHTS Assay for Inhibitors of Histone Lysine Methyltransferase G9a. Potency, µM (titrated, usually from 102 µM), most hits filed as inhibitors. G9a H3K9 monomethylation, AlphaScreen, 2 h. 350,000 compounds, 8.8% hits. Histone-lysine N-methyltransferase EHMT2 (Homo sapiens), Q96KQ7; further: nearly all actives have a fitted effect of over 75% in size
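AlphaScreen read-out: biotin-H3K9 peptide (500 nM) methylation by 20 nM enzyme with 20 uM SAM, 2 h at room temperature after 15 min compound preincubation; anti-monomethyl H3K9 antibody plus donor/acceptor beads, 10 min dark.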
HP1b chromo inh – HTS for Inhibitors of HP1-beta Chromodomain Interactions with Methylated Histone Tails; Chromobox protein homolog 1 (Homo sapiens), P83916; AlphaScreen HP1-beta / biotin-H3K9me3 peptide binding; Potency, µM (highest dose often 114 µM), actives largely listed as inhibitors; 390,000 compounds, 0.56% hits; further: nearly all actives have a fitted effect of over 70% in size
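AlphaScreen: HP1-beta (50 nM) preformed 30 min with biotin-H3(1-18)K9me3 peptide (50 nM) in PBS pH 7.4, 0.01% Tween-20. Compound added for 30 min at RT, then streptavidin donor/nickel chelate acceptor beads (10 ug/mL) for 30 min.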
BAZ2B inh – qHTS Assay for Inhibitors of BAZ2B; Potency, µM (highest dose often 114 µM), most hits filed as inhibitors; Bromodomain adjacent to zinc finger domain protein 2B (Homo sapiens), Q9UIF8; AlphaScreen BAZ2B-H3K14Ac peptide displacement; 360,000 compounds, 4.4% hits; further: nearly all actives have a fitted effect of over 60% in size
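Multi-concentration screen (max 110 uM) measuring displacement of acetylated histone H3 peptide from BAZ2B by AlphaScreen, using 50 nM protein, 50 nM peptide and 10 ug/mL streptavidin donor plus Ni-chelate acceptor beads.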
Sfp PPTase inh – qHTS Assay for Inhibitors of Bacillus subtilis Sfp phosphopantetheinyl transferase (PPTase); 310,000 compounds, 3.5% hits; Potency, µM, most hits filed as inhibitors; AID 1490, 2009; 4'-phosphopantetheinyl transferase ffp (Bacillus subtilis), Q9F4F7; Biochemical Sfp PPTase activity, qHTS;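 further: the enzyme is Sfp with the accession as filed and its product quenches rhodamine fluorescence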
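Reaction rates are the 30-min fluorescence difference (ex 525, em 598 nm) in wells containing 15 nM Sfp, 5 uM rhodamine-CoA and 12.5 uM BHQ-2-YbbR at pH 7.6 with 10 mM MgCl2.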
Hits are given with their value; i = inactive; ? = inconclusive; nt = not tested or not shown; ! = not confirmed by another sample; [ ] = dose if it differs, or a comment. The call rests on the fitted dose curve; in most records, active means well fitted curve in the direction sought with a large enough effect; inconclusive means small, poorly fitted or top-dose-only effect, or another doubt; inactive means no such curve, though single readings can be large; an effect the other way counts as inactive or inconclusive.

SMILES | JMJD2A Tudor | L3MBTL1 block | G9a block | HP1b chromo inh | BAZ2B inh | Sfp PPTase inh
CCCC(=O)NC(c1ccc(Cl)cc1Cl)c1ccc2cccnc2c1O (stereo not given) | i | i | i | i | i | i
CN=c1scc(C)n1/N=C/c1ccc(O)cc1O | ? | i | i | i | 40µM | i
COC(=O)c1cc(N2C(=O)C3C(C2=O)C2(C)C=CC3(C)O2)ccc1Cl (stereo not given) | nt | i | ? | nt | ? | 7.9µM
COc1cc(/C=C2\SC(=S)N(NS(=O)(=O)c3ccc(C)cc3)C2=O)ccc1O | i[11.4 µM] | i | 25µM | ? | ? | i
CCOC(=O)c1ccc(Nc2c(-c3ccc(O)cc3)nc3nc[nH]n23)cc1 | i | nt | i | ? | ? | nt
CCOC(=O)CC[C@H](NC(=O)Cn1cnc2c(SC)nc(N)nc21)C(=O)OCC | i | i | nt | i | nt | nt
COCCN(C(=O)COC(=O)CCc1ccccc1OC)c1c(N)n(Cc2ccccc2)c(=O)[nH]c1=O | i | i | 13µM | i | i | nt
COc1ccc(OC)c(CNC(=O)CCc2cn(C)c3ccccc23)c1 | ? | nt | ? | i | i | i
Cc1ccc(/C=C2/SC(=S)N(CC(=O)Nc3ncc(Cc4ccc(C)cc4)s3)C2=O)cc1 | i | nt | i | i | i | i
CS(=O)(=O)N1CCc2cc(-c3csc(NC(=O)Cc4ccccc4)n3)ccc21 | i | i[11.4 µM] | 14.1µM | i | i | i
C[C@@H](O)C1NC(=O)[C@H](CCCCN)NC(=O)c2cc([N+](=O)[O-])cc(I)c2NCCC[C@@H](C(N)=O)NC1=O (stereo not given in full) | i | i | 50µM | i | i | i
COc1cc2c(cc1OC)C(c1ccc(-c3cc(Cl)ccc3Cl)o1)=NCC2 | ? | nt | ? | i | ? | ?
CCc1cccc(NC(=O)CCc2nc3sc4c(c3c(=O)[nH]2)CCCC4)c1 | ? | ? | i | i | 71µM | nt
COc1cc2c(cc1OC)C(c1ccc(-c3ccccc3Cl)o1)=NCC2 | ? | nt | 7.1µM | ? | 28µM | i
COc1ccc(C2(c3ccc(OC)cc3)NC(=O)N(CC(=O)Nc3ccccc3)C2=O)cc1 | i | nt | i | ? | i | i
COc1cc(C(=O)NNC(=O)c2ccco2)cc(OC)c1OC | i | nt | i | i | i | i
CSc1nnc(-c2ccc(NC(N)=S)cc2)o1 | i | i | i | i | i | i
c1ccc(NCc2nc3ccccc3n2CCOc2ccccc2)cc1 | i | i | ? | i | ? | i
CCC1(c2ccccc2)NC(=S)N(c2cccc(C)c2C)N1 (stereo not given) | i | i | 32µM | i | i | ?
CCc1cc(CNC(=O)CC2C(=O)NCCN2Cc2cccc(OC)c2)on1 (stereo not given) | i | i | 56µM | i | i | i
CN(C)C(=O)c1ccc(-c2nnc(OCc3nc4ccccc4n3C)c3ccccc23)cc1 | i[11.4 µM] | nt | nt | i | nt | nt
CCCCc1c(C)[nH]c(=S)[nH]c1=O | i | nt | i | i | i | i
CCOc1ccc(NCc2cccn2-c2nnc(N3CCC(C(=O)NCCCN4CCCCC4)CC3)s2)cc1 | 50.1µM | nt | 39.8µM | ? | 39.8µM | i
CC1CCN(C(=O)COC(=O)CSc2ccc(C(N)=O)cc2[N+](=O)[O-])CC1 | i | i | i[2.33 µM] | i | i | nt
C=CCOc1ccccc1/C=c1\sc2nc(=O)c(C)nn2c1=O | ? | ? | ? | i | ? | ?
SMILES | JMJD2A Tudor | L3MBTL1 block | G9a block | HP1b chromo inh | BAZ2B inh | Sfp PPTase inh
S=C(NC1CCCCCC1)NC1CCCC1 | i | i | i | i | i | i
O=C1NC(c2cccc([N+](=O)[O-])c2)=CCN1c1ccccc1O | i | i | 19µM | i | i | i
COc1ccccc1N(C(=O)c1snc(C(N)=O)c1N)C(C(=O)NC1CCCC1)c1ccc2ncccc2c1 (stereo not given) | i | nt | i | i | i | i
c1ccc(OCCn2c(-c3ccco3)nc3ccccc32)cc1 | i | i | 40µM | i | ? | 50µM
Oc1ccccc1-c1n[nH]c(=S)n1Cc1ccco1 | 5.62µM | nt | ? | i | i | i
Cc1cc(C)cc(OC(=O)c2cc(-c3ccc4c(c3)OCCO4)on2)c1 | i | nt | i | i | i | nt
O=C(c1ccco1)N1CCn2cccc2C1c1ccccc1 (stereo not given) | 50.1µM | ? | ? | 70.8µM | 35.5µM | i
NC(=O)c1ccc(-n2nnnc2SCC(=O)Nc2ccccc2F)cc1 | i | nt | i[2.33 µM] | i | i | i
Nc1ccc(S(=O)(=O)c2ccc(NC(=O)c3cccnc3)cc2)cc1 | i | nt | nt | i | nt | nt
Cc1ccc(S(=O)(=O)NC(C(=O)Oc2ccc3c(C)c(Cl)c(=O)oc3c2)c2ccccc2)cc1 (stereo not given) | i | i | 7.9µM | i | i | i
C[C@H](NS(=O)(=O)OCC(Cl)(Cl)Cl)C1CC1c1ccccc1 (stereo not given in full) | 45µM | i | ? | i | ? | i
O=C(C[n+]1cccc2ccccc21)c1ccc([N+](=O)[O-])cc1 | 28µM | i | ? | i | i | i
CCOC(=O)Cc1csc(NC(=O)c2cc(=O)c3ccccc3o2)n1 | i | i | i | i | i | i
COc1ccc(CCc2nnc(N)s2)cc1OC | i | nt | i | i | i | i
CCC(=O)N1CCc2cc(Br)cc(S(=O)(=O)N3CCN(c4cccc(Cl)c4)CC3)c21 | i | nt | i | i | i | nt
CC(=O)NCc1ccc(C(=O)O)cc1 | i | nt | i | i | i | i
Cc1cc(Br)ccc1OCCN1CCCC1 | 25µM | i | nt | ? | ? | i
CCOc1ccc(N(CC(=O)Nc2ccc(OC)cc2OC)S(=O)(=O)c2c(C)[nH]c(=O)[nH]c2=O)cc1 | i | nt | nt | i | ? | i
COc1ccc(C(=O)NC(=S)Nc2ccc(CN3CCOCC3)cc2)cc1Br | ? | nt | 45µM | i | ? | i
CCOc1ccc(-c2ccc(/C=C3/C(=N)N4C(C)=CSC4=NC3=O)o2)c([N+](=O)[O-])c1 | ? | i | ? | i | ? | i
CN=c1scc(-c2c[nH]c3ccccc23)n1C | i | i | 40µM | i | i | i
Cc1nc2c(c(C)c1CCC(=O)N1CCN(c3ccccc3)CC1)c(=O)n(C)c(=O)n2C | i | nt | i | i | i | nt
O=c1c2cnn(-c3ccc(F)cc3)c2ncn1Cc1ccccc1Cl | i | nt | i | i | i | nt
